Test results reported in PubChem BioAssay (NCI).
Compounds without any hit were thinned out: in the full panel of roughly 83,000, 20% have a hit.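 Cells were grown in 96-well plates and exposed to the test compound at a single concentration for 48 hours; results are reported as percent growth, with values below 10 considered active.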 A number with no mark means an inactive call. Activity calls are given as the source filed them.

The molecules below were run on CAKI-1 renal (assay: NCI-60 one-dose screen, 48 h (100 = growth as untreated, 0 = no growth, -100 = all killed)). Details: 10 µM unless noted.

Row | SMILES | growth
1 | C=CC(=O)N1CCC(Oc2cc3c(Nc4ccc(Cl)c(Cl)c4F)ncnc3cc2OC)CC1 | -34.2% (active)
2 | FC(F)(F)c1ccc(CNc2ccc(Cc3c[nH]c4ncc(Cl)cc34)cn2)cn1 | 25.2%
3 | O=S1(=O)OC(c2cc(Cl)c(O)c(Br)c2)(c2cc(Cl)c(O)c(Br)c2)c2ccccc21 | 107%
4 | CC(C)(C)OC(=O)N1CCC(O)[C@@H](O[Si](c2ccccc2)(c2ccccc2)C(C)(C)C)[C@H]1/C=C/c1ccccc1 (stereo partly specified) | 45.3%
5 | Cc1cn(-c2cc(NC(=O)c3ccc(C)c(Nc4nccc(-c5cccnc5)n4)c3)cc(C(F)(F)F)c2)cn1 | 50.6%
6 | Cc1cnc(Nc2ccc(OCCN3CCCC3)cc2)nc1Nc1cccc(S(=O)(=O)NC(C)(C)C)c1 | -88.3% (active)
7 | Cc1cccc(C)c1N1C(c2ccccc2)=NNC12C=CC(=O)c1c(O)cccc12 (stereo unspecified) | 101%
8 | C=CC(=O)Nc1cccc(Nc2nc(Nc3ccc(N4CCN(C(C)=O)CC4)cc3OC)ncc2C(F)(F)F)c1 | -13.1% (active)
9 | COc1ccc(/C(C)=C(\c2ccc(Cl)cc2)c2ccc(OCCN3CCCCCC3)cc2)cc1 | 66.6%
10 | Cc1cc(C(=O)Nc2cc(Oc3ccc4nc(NC(=O)C5CC5)cn4n3)ccc2C)n(C)n1 | 23.8%
11 | CO[C@H](C(=O)N[C@@H](CCCCNC(=O)OCc1ccccc1)C(=O)OC(C)(C)C)[C@@H]1Cc2cc3cc(OC4CC(OC5CC(O)C(O)C(C)O5)C(O)C(C)O4)c(C)c(O)c3c(O)c2C(=O)[C@H]1OC1CC(OC2CC(OC3CC(C)(O)C(O)C(C)O3)C(O)C(C)O2)C(O)C(C)O1 (stereo partly specified) | 22.6%
12 | CCN(CCCOc1ccc2c(Nc3cc(CC(=O)Nc4cccc(F)c4)[nH]n3)ncnc2c1)CCOP(=O)(O)O | 58.1%
13 | CC/C=C\C[C@H]1C/C=C2/C(=O)C=C[C@@H]2C/C=C\CCCC(=O)O1 | -35.8% (active)
14 | Cc1cn(-c2cc(NC(=O)c3ccc(C)c(Nc4nccc(-c5cnccn5)n4)c3)cc(C(F)(F)F)c2)cn1 | 97.6%
15 | COc1cc2ncnc3c2cc1OCCCCCN(C)Cc1ccc(Br)cc1N3 | 19.3%
16 | C[C@@]1(C(=O)Nc2ccc(F)nc2)CCCN1c1nc(Nc2cc(C3CC3)[nH]n2)c2cccn2n1 | -17.7% (active)

Row | SMILES | growth
17 | C[C@]12O[C@H](C[C@]1(O)CO)n1c3ccccc3c3c4c(c5c6ccccc6n2c5c31)CNC4=O | -96.5% (active)
18 | CCN1CCN(CCCN(C[C@H]2Cc3ccccc3CN2)[C@H]2CCCc3cccnc32)CC1 | 74.4%
19 | COCc1c(-c2ccc(NC(=O)Nc3cc(C(F)(F)F)ccc3F)c(F)c2)c2c(N)ncnn2c1CN1CCOCC1 | -11.4% (active)
20 | COc1cc2cc(NCc3ccc(F)cc3)nc(C)c2cc1OC | 67%
21 | CC(=O)C1=C(C)NC(SCc2nnc(-c3ccc(C)cc3)o2)=NC1c1ccc(F)cc1 (stereo unspecified) | 88%
22 | N#CC[C@H](C1CCCC1)n1cc(-c2ncnc3[nH]ccc23)cn1 | 34.9%
23 | Cc1ccc(-[n+]2c3cc(N)c(C)cc3nc3cc(C)c(Nc4ccccc4)cc32)cc1 | -42.2% (active)
24 | COc1cc2cc(NCc3ccc(Cl)cc3)nc(C)c2cc1OC | 59.8%
25 | CC(=O)c1cnc2ccc(-c3cc(Cl)c(O)c(Cl)c3)nc2c1NC1CCC(CN(C)C)CC1 (stereo unspecified) | -49.4% [2.5 µM] (active)
26 | CCN(CC)c1cc2oc3cc(N)cc(=N)c-3nc2cc1C | 42.5%
27 | CO[C@H]1C[C@@H]2CC[C@@H](C)[C@@](O)(O2)C(=O)C(=O)N2CCCC[C@H]2C(=O)O[C@H]([C@H](C)C[C@@H]2CC[C@@H](O)[C@H](OC)C2)CC(=O)[C@H](C)/C=C(\C)[C@@H](O)[C@@H](OC)C(=O)[C@H](C)C[C@H](C)\C=C/C=C/C=C/1C | 39.6%
28 | COc1cccc(NC(=O)Nc2ccc(Nc3ncnc4sc5c(c34)CCN(C(=O)CCl)C5)cc2)c1 | 94.2%
29 | CCN(CC)CCNC(=O)c1c(C)[nH]c(/C=C2\C(=O)Nc3ccc(F)cc32)c1C | 17.5%
30 | CO[C@@H](C)Cn1c(=O)n(C)c2cnc3ccc(-c4cncc(C(C)(C)O)c4)cc3c21 | -15.5% (active)
31 | Cc1c(N)ccc(-c2ccc(N)c(C)c2S(=O)(=O)O)c1S(=O)(=O)O | 116%
